Experimental data as given in PubChem BioAssay AID1159580 (chemical genetic matrix, 2015).
Several values for one entry are separate records, joined by “and”; a condition that tells them apart may be missing. Identical values can stand only once. The campaign covered roughly 5,500 compounds. About 2,000 (36%) were called active. Inconclusive results (about 18%) are left out. No stated cut-off is given here; in the data, active means normalized growth mostly below about 0.91 (no sharp cut-off); inconclusive means no clear call, values can overlap the other calls; inactive means mostly above about 0.92. The list shows a part of the results.

Assay: chemical genetic growth profiling, strain panel (AID 1159580);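 further: tested at 20 µM; growth read once vehicle control cultures reached saturation at 30 °C; 1 = growth at the plate median or of vehicle wells; lower values mean less growth of the strain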
Conditions: S. cerevisiae deletion strains, growth OD

Measured: normalized growth

C[C@H](N)[C@H](O)c1ccc(O)c(O)c1
inactive: locus YAL013W, strain DEP1, active compounds read low 1 | locus YAL021C, strain ccr4, active compounds read low 1.01 | locus YAL026C, strain drs2, active compounds read low 1.01 | locus YAL030W, strain snc1, active compounds read low 1 | locus YBL061C, strain skt5, active compounds read low 1.01 | locus YBR009C, strain hhf1, active compounds read low 0.997 | locus YBR021W, strain FUR4, active compounds read low 0.991 | locus YBR023C, strain chs3, active compounds read low 0.999 | locus YBR171W, strain sec66, active compounds read low 0.991 | locus YBR229C, strain ROT2, active compounds read low 0.991 | locus YBR231C, strain swc5, active compounds read low 0.982 | locus YBR279W, strain paf1, active compounds read low 1.02 | locus YCL011C, strain gbp2, active compounds read low 1.01 | locus YCL016C, strain dcc1, active compounds read low 0.987 | locus YCL029C, strain bik1, active compounds read low 0.993 | locus YCL061C, strain MRC1, active compounds read low 1 | locus YCL069W, strain vba3, active compounds read low 1.01 | locus YCR088W, strain abp1, active compounds read low 1 | locus YDL005C, strain med2, active compounds read low 0.996 | locus YDL035C, strain GPR1, active compounds read low 1 | locus YDL040C, strain nat1, active compounds read low 1 | locus YDL074C, strain BRE1, active compounds read low 0.983 | locus YDL101C, strain DUN1, active compounds read low 0.992 | locus YDL185W, strain tfp1, active compounds read low 0.982 | locus YDL192W, strain arf1, active compounds read low 0.979 | locus YDR001C, strain nth1, active compounds read low 1.01 | locus YDR069C, strain doa4, active compounds read low 1.01 | locus YDR101C, strain arx1, active compounds read low 1.01 | locus YDR137W, strain rgp1, active compounds read low 1 | locus YDR159W, strain sac3, active compounds read low 1.01 | locus YDR162C, strain NBP2, active compounds read low 0.999 | locus YDR195W, strain ref2 0.991 | locus YDR297W, strain sur2, active compounds read low 1.01 | locus YDR318W, strain mcm21, active compounds read low 0.98 | locus YDR334W, strain swr1, active compounds read low 0.997 | locus YDR335W, strain msn5, active compounds read low 1.01 | locus YDR388W, active compounds read low 0.992 | locus YDR392W, strain spt3, active compounds read low 0.926 | locus YDR502C, strain sam2, active compounds read low 0.99 | locus YEL003W, strain gim4, active compounds read low 1.01 | locus YEL037C, strain rad23, active compounds read low 1 | locus YEL061C, strain CIN8 (second series), active compounds read low 1.01 | locus YEL061C, strain CIN8, active compounds read low 1 | locus YER015W, strain faa2, active compounds read low 1 | locus YER016W, strain bim1, active compounds read low 1.01 | locus YER110C, active compounds read low 0.97 | locus YER111C, strain swi4, active compounds read low 1 | locus YER155C, strain BEM2 (second series), active compounds read low 0.994 | locus YER155C, strain BEM2, active compounds read low 0.999 | locus YER167W, strain BCK2, active compounds read low 1.02 | locus YFR010W, strain ubp6, active compounds read low 1 | locus YGL078C, strain dbp3, active compounds read low 0.962 | locus YGL086W, strain mad1, active compounds read low 0.996 | locus YGL167C, strain pmr1, active compounds read low 0.995 | locus YGL173C, strain kem1, active compounds read low 1.01 | locus YGL227W, strain vid30, active compounds read low 0.992 | locus YGL240W, strain doc1, active compounds read low 1.01 | locus YGL248W, strain PDE1, active compounds read low 0.988 | locus YGL253W, strain hxk2, active compounds read low 1.02 | locus YGR135W, strain pre9, active compounds read low 0.948 | locus YGR252W, strain gcn5, active compounds read low 0.91 | locus YHR013C, strain ard1, active compounds read low 1.01 | locus YHR027C, strain rpn1, active compounds read low 0.996 | locus YHR030C, strain SLT2, active compounds read low 1.01 and 1 | locus YHR079C, strain IRE1 (second series), active compounds read low 0.993 | locus YHR079C, strain IRE1, active compounds read low 1 | locus YHR094C, strain hxt1, active compounds read low 0.991 | locus YHR129C, strain ARP1, active compounds read low 0.996 | locus YHR142W, strain chs7, active compounds read low 0.993 | locus YHR200W, strain rpn10, active compounds read low 0.985 | locus YIL066C, strain RNR3, active compounds read low 0.998 | locus YIL073C, strain SPO22, active compounds read low 1.01 | locus YIL125W, strain kgd1, active compounds read low 0.975 | locus YIR030C, strain dcg1, active compounds read low 0.988 | locus YJL092W, strain hpr5, active compounds read low 1 | locus YJL095W, strain BCK1 (second series), active compounds read low 1.01 | locus YJL095W, strain BCK1, active compounds read low 0.978 and 1.02 | locus YJL115W, strain asf1, active compounds read low 1.01 | locus YJL129C, strain trk1, active compounds read low 0.986 | locus YJL134W, strain LCB3, active compounds read low 1 | locus YJL154C, strain vps35, active compounds read low 1.01 | locus YJL164C, strain tpk1, active compounds read low 1.01 | locus YJL166W, strain qcr8, active compounds read low 0.992 | locus YJL168C, strain set2, active compounds read low 0.978 | locus YJL187C, strain SWE1 (second series), active compounds read low 0.985 | locus YJL187C, strain SWE1, active compounds read low 0.998 | locus YJR043C, strain POL32, active compounds read low 1.01
